# Of roughly 7,900 targets only a part is listed; those with a hit were picked by preference. About 0.6% of all pairs of compound and target were hits. A number with no mark means an inactive call.
# What was measured:
# Assay in all cases: log2 fold change, soluble protein after heating vs DMSO (PISA); higher = thermal stabilisation; K562 cells, 10 uM, 30 min; active = over 0.2 and 3.5 SD of the protein, either way, in both replicates (recomputed)
# [1] = compound: CC1=C(C=C(C=C1)NC(=O)C2=CC(=CC=C2)C(C)(C)C#N)NC3=CC4=C(C=C3)N=CN(C4=O)C
# Method in brief: (§1)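 K562 cells (2×10^6 cells/mL) were treated with 10 μM compound for 30 min, and aliquots were heated for 3 min over 48°C-58°C. Pooled aliquots were extracted in PBS with 0.5% NP-40 at 4°C, and the supernatant after 21,000xg for 90 min was measured by TMTpro 16plex LC-MS/MS with channel sums equalised. Reported thermal stability, relative to control samples and from duplicates, is a log2 fold change.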
# [2] = compound: CC1=C(C=C(C=C1)NC(=O)C2=CC(=CC=C2)N(C)C)NC(=O)C3=CC=C(C=C3)O
# Method in brief: as §1
# [3] = compound: CC1=CC=C(C=C1)SC2=C3C=C(SC3=CN=C2)C(=O)N
# Method in brief: as §1
# [4] = compound: CC1=NC(=CC=C1)C2=C(N=C(N2)C(C)(C)C)C3=CC4=NC=CN=C4C=C3
# Method in brief: as §1
# [5] = compound: CCCCN(Cc1ccc(C(=O)NO)cc1)C(=O)Nc1ccccc1 [Nexturastat A]
# Method in brief: as §1
# [6] = compound: CCCS(=O)(=O)Nc1ccc(F)c(C(=O)c2c[nH]c3ncc(-c4ccc(Cl)cc4)cc23)c1F [vemurafenib]
# Method in brief: as §1
# [7] = compound: CCCS(=O)(=O)Nc1ccc(F)c(C(=O)c2c[nH]c3ncc(Cl)cc23)c1F
# Method in brief: as §1
# [8] = compound: CCCc1cc(C)[nH]c(=O)c1CNC(=O)c1cc(-c2ccnc(N3CCN(C)CC3)c2)cc2c1cnn2C(C)C
# Method in brief: as §1
# [9] = compound: CCN(CC)Cc1ccc2cc(COC(=O)Nc3ccc(C(=O)NO)cc3)ccc2c1 [givinostat]
# Method in brief: as §1
# [10] = compound: CCN(CCCOc1ccc2c(Nc3cc(CC(=O)Nc4cccc(F)c4)[nH]n3)ncnc2c1)CCOP(=O)(O)O [barasertib]
# Method in brief: as §1
# [11] = compound: CC[C@@H]1C(=O)N(C)c2cnc(Nc3ccc(C(=O)NC4CCN(C)CC4)cc3OC)nc2N1C1CCCC1
# Method in brief: as §1
# [12] = compound: CC[C@@H]1C(=O)N(C)c2cnc(Nc3ccc(C(=O)N[C@H]4CC[C@H](N5CCN(CC6CC6)CC5)CC4)cc3OC)nc2N1C(C)C [volasertib]
# Method in brief: as §1
# [13] = compound: CC[C@H](C)N1C=C(C2=C(C=C(C=C21)C3=CN=C(C=C3)N4CCNCC4)C(=O)NCC5=C(C=C(NC5=O)C)C)C
# Method in brief: as §1
# [14] = compound: CC[C@H](C)[C@@H](C(=O)N[C@@H]([C@@H](C)O)C(=O)N[C@@H](CC(C)C)C(=O)[C@]1(CO1)C)NC(=O)[C@H]([C@@H](C)CC)N(C)C(=O)C [epoxomicin]
# Method in brief: as §1
# [15] = compound: CCn1c(C(=O)N(C2CC2)C2CC2)cc2c3c(ncn3C)c(Nc3cc(C)n(C)n3)nc21
# Method in brief: as §1
# [16] = compound: CCn1cc(-c2ccnc3[nH]c(-c4cccc(CN(C)C)c4)cc23)c(-c2ccc(NC(=O)N(C)C)cc2)n1
# Method in brief: as §1
# [17] = compound: CN(C)CC(=O)Nc1ccc2[nH]c(=O)c3ccccc3c2c1
# Method in brief: as §1
# [18] = compound: CN(CCOC1=CC=C(C=C1)C[C@H]2C(=O)NC(=O)S2)C3=CC=CC=N3 (racemic) [rosiglitazone]
# Method in brief: as §1
# [19] = compound: CN1C2=C(C3=C1C(=O)N(N=C3)CC4=CC(=CC=C4)N)SC(=C2)S(=O)C
# Method in brief: as §1
# [20] = compound: CN1CCC(CNc2ccc3ncc(-c4cccc(OC(F)(F)F)c4)n3n2)CC1
# Method in brief: as §1
# UniProt Q13362, sequence (Q13362 whole entry, looked up): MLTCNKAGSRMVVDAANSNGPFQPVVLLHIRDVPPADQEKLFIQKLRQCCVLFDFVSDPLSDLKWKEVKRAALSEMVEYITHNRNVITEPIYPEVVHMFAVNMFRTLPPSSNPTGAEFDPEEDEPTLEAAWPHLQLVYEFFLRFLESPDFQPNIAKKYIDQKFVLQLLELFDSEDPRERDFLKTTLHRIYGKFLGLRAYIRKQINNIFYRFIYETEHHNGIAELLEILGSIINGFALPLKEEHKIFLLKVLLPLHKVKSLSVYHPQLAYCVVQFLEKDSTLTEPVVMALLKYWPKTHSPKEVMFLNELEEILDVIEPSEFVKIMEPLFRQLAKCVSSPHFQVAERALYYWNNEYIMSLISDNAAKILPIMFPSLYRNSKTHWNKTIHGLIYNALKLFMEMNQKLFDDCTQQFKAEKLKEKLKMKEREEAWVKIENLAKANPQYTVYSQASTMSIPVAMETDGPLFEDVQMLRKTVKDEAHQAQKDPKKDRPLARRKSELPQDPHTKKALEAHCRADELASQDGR
# UniProt Q6WKZ4, sequence (Q6WKZ4 whole entry, looked up): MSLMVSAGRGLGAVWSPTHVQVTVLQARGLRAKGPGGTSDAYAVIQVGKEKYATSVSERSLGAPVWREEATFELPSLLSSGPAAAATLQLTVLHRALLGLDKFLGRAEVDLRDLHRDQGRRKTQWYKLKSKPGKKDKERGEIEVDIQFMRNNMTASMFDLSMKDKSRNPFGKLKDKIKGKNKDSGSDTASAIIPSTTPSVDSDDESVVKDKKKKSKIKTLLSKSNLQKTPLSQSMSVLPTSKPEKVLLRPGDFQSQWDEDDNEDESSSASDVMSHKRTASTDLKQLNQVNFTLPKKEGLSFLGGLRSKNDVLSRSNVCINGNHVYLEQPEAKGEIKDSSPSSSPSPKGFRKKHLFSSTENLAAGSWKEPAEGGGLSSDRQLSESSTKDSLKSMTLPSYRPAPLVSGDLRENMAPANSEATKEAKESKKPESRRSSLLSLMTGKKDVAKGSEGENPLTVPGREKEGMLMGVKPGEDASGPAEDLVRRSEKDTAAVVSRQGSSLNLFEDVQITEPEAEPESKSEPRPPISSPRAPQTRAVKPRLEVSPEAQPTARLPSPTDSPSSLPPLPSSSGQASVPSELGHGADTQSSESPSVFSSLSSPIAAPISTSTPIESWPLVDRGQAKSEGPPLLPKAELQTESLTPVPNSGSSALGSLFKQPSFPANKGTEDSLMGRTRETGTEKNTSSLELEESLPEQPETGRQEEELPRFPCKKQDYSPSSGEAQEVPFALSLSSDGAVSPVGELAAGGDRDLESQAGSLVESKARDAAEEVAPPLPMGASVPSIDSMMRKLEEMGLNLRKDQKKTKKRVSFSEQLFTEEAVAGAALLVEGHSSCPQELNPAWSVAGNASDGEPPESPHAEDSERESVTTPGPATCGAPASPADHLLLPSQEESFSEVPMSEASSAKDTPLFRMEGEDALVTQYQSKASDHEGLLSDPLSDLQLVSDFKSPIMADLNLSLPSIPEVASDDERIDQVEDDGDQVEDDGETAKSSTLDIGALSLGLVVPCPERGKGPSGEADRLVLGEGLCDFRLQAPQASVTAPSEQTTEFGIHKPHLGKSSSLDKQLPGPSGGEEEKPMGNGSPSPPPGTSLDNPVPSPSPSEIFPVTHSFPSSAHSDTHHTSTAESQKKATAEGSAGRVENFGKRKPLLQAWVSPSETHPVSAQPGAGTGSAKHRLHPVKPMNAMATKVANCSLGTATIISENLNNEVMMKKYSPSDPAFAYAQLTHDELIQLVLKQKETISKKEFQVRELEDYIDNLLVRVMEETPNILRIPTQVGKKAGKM
# UniProt Q14181, sequence (Q14181 whole entry, looked up): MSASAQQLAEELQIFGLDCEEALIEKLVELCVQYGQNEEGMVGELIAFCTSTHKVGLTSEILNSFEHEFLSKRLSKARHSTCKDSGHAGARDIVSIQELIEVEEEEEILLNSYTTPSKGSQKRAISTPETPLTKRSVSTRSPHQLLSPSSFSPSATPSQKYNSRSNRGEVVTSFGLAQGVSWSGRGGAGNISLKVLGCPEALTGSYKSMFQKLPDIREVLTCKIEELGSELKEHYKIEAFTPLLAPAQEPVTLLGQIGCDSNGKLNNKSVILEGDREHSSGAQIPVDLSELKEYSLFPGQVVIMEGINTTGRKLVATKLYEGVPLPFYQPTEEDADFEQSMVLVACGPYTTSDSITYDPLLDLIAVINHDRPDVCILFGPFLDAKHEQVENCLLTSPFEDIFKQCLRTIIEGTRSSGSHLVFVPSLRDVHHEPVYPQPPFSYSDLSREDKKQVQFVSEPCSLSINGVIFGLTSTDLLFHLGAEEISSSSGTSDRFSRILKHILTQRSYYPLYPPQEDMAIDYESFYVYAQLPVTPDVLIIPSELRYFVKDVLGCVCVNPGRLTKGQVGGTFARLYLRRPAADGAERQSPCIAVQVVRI
# UniProt Q15257, sequence (Q15257 whole entry, looked up): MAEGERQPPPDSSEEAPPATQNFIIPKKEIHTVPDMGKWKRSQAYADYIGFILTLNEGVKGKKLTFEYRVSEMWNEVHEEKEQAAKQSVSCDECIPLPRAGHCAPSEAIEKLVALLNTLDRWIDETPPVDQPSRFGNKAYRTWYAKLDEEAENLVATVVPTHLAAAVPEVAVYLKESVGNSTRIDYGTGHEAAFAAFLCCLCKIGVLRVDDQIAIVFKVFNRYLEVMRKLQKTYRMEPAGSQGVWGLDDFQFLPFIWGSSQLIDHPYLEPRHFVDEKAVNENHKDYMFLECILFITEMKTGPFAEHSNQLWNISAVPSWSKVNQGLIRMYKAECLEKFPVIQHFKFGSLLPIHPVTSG
# UniProt P05771, sequence (P05771 whole entry, looked up): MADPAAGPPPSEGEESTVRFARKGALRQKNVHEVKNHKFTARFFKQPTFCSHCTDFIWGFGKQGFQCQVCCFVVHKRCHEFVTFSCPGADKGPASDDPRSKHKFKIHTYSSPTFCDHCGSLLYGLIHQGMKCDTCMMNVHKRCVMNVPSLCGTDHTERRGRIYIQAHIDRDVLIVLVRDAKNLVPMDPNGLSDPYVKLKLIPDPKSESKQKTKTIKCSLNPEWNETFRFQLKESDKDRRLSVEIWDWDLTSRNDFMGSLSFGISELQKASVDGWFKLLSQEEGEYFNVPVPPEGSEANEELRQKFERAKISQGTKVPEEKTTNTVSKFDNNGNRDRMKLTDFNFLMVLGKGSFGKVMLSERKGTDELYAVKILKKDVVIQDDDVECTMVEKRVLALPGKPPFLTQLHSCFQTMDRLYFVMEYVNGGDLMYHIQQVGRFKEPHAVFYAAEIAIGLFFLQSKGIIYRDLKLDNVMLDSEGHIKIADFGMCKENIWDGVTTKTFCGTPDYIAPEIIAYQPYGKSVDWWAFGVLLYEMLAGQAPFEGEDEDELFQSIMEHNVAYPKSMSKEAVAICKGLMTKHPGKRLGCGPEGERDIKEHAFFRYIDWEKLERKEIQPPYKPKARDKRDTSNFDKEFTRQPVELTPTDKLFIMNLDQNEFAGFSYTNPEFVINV
# UniProt P42785, sequence (P42785 whole entry, looked up): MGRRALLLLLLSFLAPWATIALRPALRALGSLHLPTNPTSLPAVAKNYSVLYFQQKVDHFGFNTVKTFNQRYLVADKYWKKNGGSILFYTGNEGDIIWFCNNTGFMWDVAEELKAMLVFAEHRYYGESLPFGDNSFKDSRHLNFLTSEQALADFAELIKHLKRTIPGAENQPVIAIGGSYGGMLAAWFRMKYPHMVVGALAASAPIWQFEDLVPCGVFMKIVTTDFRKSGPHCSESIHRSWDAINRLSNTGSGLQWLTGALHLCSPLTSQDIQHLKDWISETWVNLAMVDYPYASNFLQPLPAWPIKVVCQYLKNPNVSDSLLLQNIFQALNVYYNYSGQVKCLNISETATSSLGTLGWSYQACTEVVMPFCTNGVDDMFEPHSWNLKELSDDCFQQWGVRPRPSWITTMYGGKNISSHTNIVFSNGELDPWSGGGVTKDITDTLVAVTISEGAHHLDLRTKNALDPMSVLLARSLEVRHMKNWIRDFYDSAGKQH
# UniProt Q9NR22, sequence (Q9NR22 whole entry, looked up): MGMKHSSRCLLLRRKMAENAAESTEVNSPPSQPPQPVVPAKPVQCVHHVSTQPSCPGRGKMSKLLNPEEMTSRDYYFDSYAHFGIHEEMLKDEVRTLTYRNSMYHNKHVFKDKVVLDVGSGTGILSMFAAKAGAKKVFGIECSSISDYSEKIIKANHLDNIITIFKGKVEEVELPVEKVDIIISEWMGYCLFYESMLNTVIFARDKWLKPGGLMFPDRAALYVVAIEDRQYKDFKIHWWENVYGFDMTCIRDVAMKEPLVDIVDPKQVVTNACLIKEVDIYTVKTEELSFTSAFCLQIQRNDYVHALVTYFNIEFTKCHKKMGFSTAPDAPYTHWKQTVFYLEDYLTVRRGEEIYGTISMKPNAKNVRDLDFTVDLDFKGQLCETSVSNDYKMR
# UniProt O43741, sequence (O43741 whole entry, looked up): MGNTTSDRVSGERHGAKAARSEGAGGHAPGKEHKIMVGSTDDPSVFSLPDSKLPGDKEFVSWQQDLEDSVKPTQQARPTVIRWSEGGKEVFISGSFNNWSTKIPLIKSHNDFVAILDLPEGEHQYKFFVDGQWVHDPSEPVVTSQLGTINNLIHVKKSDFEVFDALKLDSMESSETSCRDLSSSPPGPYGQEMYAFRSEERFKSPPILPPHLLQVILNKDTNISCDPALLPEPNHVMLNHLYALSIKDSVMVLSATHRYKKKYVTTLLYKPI
# UniProt Q15004, sequence (Q15004 whole entry, looked up): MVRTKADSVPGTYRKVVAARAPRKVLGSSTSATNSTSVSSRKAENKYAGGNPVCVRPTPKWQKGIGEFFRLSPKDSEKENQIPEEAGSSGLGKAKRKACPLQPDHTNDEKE
# UniProt O95997, sequence (O95997 whole entry, looked up): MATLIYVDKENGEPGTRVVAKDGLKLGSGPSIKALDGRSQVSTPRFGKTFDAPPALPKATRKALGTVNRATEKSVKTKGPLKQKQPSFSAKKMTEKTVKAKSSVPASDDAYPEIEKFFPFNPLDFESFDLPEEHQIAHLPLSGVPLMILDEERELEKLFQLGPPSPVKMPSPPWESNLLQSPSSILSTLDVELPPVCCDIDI
Target,log2 fold change [1],log2 fold change [2],log2 fold change [3],log2 fold change [4],log2 fold change [5],log2 fold change [6],log2 fold change [7],log2 fold change [8],log2 fold change [9],log2 fold change [10],log2 fold change [11],log2 fold change [12],log2 fold change [13],log2 fold change [14],log2 fold change [15],log2 fold change [16],log2 fold change [17],log2 fold change [18],log2 fold change [19],log2 fold change [20]
PRMT8 (UniProt Q9NR22),0.285,-0.033,0.097,0.016,-0.125,0.028,0.156,-0.009,-0.043,0.031,0.019,-0.074,0.011,0.017,0.035,-0.087,-0.022,-0.026,-0.117,-0.009
PRKAB2 (UniProt O43741),0.122,-0.015,0.106,0.118,-0.079,0.074,0.177,-0.18,0.027,0.067,0.085,-0.185,0.022,0.205,0.013,-0.089,0.067,0.044,0.043,-0.247
PPP2R5C isoform 5 (UniProt Q13362),0.001,-0.045,0.012,0.052,-0.171,0.066,0.038,0.032,0.059,0.018,-0.12,-0.429 (active),0.019,0.06,-0.086,-0.009,-0.023,0.021,-0.027,-0.203
PIGG (UniProt Q5H8A4),0.016,-0.003,0.004,-0.007,0.018,0.359,-0.019,-0.045,0.001,0.001,-0.062,0.022,0.037,-0.017,-0.049,-0.022,0.009,0.015,-0.04,0.093
PRKCB isoform 2 (UniProt P05771),0.005,-0.014,-0.003,0.01,-0.01,0.009,-0.007,0.002,0.001,0.015,-0.068,-0.213 (active),0.04,0.03,-0.005,-0.06,0.006,0.007,-0.054,-0.135
PUF60 (UniProt Q9UHX1),0.046,-0.018,0.043,0.022,-0.003,0.034,0.14,0.009,0.022,0.025,-0.078,-0.304 (active),0.033,0.028,-0.045,-0.032,0.007,0.022,-0.031,0.051
POLA2 (UniProt Q14181),0.073,0.044,-0.037,0.061,-0.011,0.034,0.048,-0.02,0.021,0.021,-0.114,-0.328 (active),0.051,0.022,-0.008,-0.109,0.1,0.061,-0.057,-0.22
PRPF3 (UniProt O43395),0.05,-0.025,0.038,0.117,-0.087,0.1,0.081,-0.005,0.086,0.028,-0.114,-0.34 (active),0.069,0.069,-0.05,-0.062,0.116,0.059,0.004,-0.17
PRCP (UniProt P42785),0,0.061,0.022,-0.002,0.072,0.008,0.01,-0.082,0.035,-0.008,-0.265 (active),-0.291 (active),-0.024,-0.002,0.037,0.008,0.014,0.019,0.024,-0.389 (active)
RAB11FIP1 (UniProt Q6WKZ4),-0.009,0.001,0.015,-0.018,0.034,0.006,0.063,0.009,0.015,0.014,-0.07,-0.105,0.023,0.122,0.015,-0.063,0.021,0.018,-0.017,-0.373 (active)
PTPA (UniProt Q15257),0.001,-0.01,0.004,0.014,-0.006,0.044,-0.017,-0.046,-0.005,-0.007,-0.007,0.004,-0.012,0.051,-0.017,-0.06,-0.002,0.008,-0.072,-0.009
PRPF40A (UniProt O75400),0.016,0,0.022,0.018,-0.051,0.109,0.02,0.073,0.156,0,-0.036,-0.216,0.089,0.022,-0.096,0.065,0.036,0.041,0.074,-0.04
PRPF31 (UniProt Q8WWY3),0.021,-0.12,0,0.067,-0.01,-0.017,0.087,0.106,0.065,0.096,-0.113,-0.548 (active),0.172,0.049,-0.058,-0.079,0.181,0.104,-0.041,-0.348
PCLAF (UniProt Q15004),-0.119,0.031,-0.014,-0.009,-0.002,-0.097,-0.083,0.115,-0.061,-0.007,0.085,0.124,-0.046,0.185,0.012,0.035,-0.087,-0.014,0.001,0.015
PTTG1 (UniProt O95997),0.007,-0.353,0.02,-0.077,0.098,-0.081,-0.045,-0.021,0.068,0.023,0.105,0.124,0.008,0.293 (active),0.008,0.057,-0.02,0.008,0.008,-0.092
PRKAR2A (UniProt P13861),0.141,0.001,0.011,-0.033,0.008,-0.021,-0.021,0.019,0.024,-0.001,0.03,-0.024,0.046,-0.031,-0.007,-0.033,0.047,0.011,0.077,0.023
